Inconclusive results are not listed. Calls of active or inactive are those of the source. How the source made its calls: active means hit-call score of the fitted dose curve at least 0.9, where 1 is the maximum; inconclusive means response in the unintended direction; inactive means score below 0.9.

This passage reports outcome and AC50 results from PubChem BioAssay (EPA / NIEHS).

Sequence of Nuclear receptor subfamily 1 group I member 2 (Homo sapiens) (O75469 whole entry, looked up): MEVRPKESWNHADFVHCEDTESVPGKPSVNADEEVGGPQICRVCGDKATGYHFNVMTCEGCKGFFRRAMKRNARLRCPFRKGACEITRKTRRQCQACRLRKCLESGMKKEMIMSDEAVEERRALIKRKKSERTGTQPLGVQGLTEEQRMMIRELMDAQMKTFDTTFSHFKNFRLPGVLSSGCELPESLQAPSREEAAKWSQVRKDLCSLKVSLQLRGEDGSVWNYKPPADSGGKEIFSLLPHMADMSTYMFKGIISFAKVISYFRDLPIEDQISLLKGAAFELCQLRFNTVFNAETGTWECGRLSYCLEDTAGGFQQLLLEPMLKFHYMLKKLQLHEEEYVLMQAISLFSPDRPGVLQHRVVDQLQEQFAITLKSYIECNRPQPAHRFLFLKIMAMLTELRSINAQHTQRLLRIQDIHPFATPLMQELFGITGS

The experiment has as its target Nuclear receptor subfamily 1 group I member 2 (Homo sapiens) (UniProt O75469). Kind of experiment: ATG_PXR_TRANS: Attagene TRANS-FACTORIAL HepG2 Assay for human Pregnane X Receptor (PXR) (AID 2283008). The protocol: ATG_TRANS is a cell-based, multiplexed-readout assay that uses HepG2, a human liver cell line, with measurements taken at 24 hours after chemical dosing in a 24-well plate.ATG_PXR_TRANS is one of 30 assay component(s) measured or calculated from the ATG_TRANS assay. It is designed to make measurements of mRNA induction, a form of inducible reporter, as detected with fluorescence intensity signals by Reverse transcription polymerase chain reaction (RT-PCR) and Capillary electrophoresis technology.Data from the assay component ATG_PXR_TRANS was analyzed into 1 assay endpoint. This assay endpoint, ATG_PXR_TRANS, was analyzed in the positive analysis fitting direction relative to DMSO as the negative control and baseline of activity. Using a type of inducible reporter, measures of mRNA for gain-of-signal activity can be used to understand the reporter gene at the transcription factor-level as they relate to the gene NR1I2. Furthermore, this assay endpoint can be referred to as a primary readout, because this assay has produced multiple assay endpoints where this one serves a reporter gene function. To generalize the intended target to other relatable targets, this assay endpoint is annotated to the nuclear receptor intended target family, where the subfamily is non-steroidal.
Human liver HepG2 cells are transiently transfected with multiple reporter transcription units (MRTUs) in 6-well plates using FuGene 6 reagent (Roche; 3 ml FuGene/1 mg DNA). The MRTU constructs are regulated by a cis-regulating element (promoter). […] A major difference between the CIS and TRANS system is that in CIS activities of endogenous TFs are measured, whereas the TRANS assay evaluates changes in activities of exogenous, chimeric NR-Gal4 proteins. […] At the end of 24 hour incubation, total RNA was isolated using TriZol reagent (Invitrogen). The isolated RNA is then reverse-transcribed using oligo(dT) primer and Mo-MLV reverse transcriptase (Invitrogen) with DNAse I (Ambion) treatment for 30 min. The one-tenth of the produced cDNA was amplified by PCR using Taq DNA polymerase (Invitrogen) and two reporter sequence-specific primers. The PCR products were fluorescently labeled by primer extension with 6-arboxyfluorescein (6-FAM) 5'-labeled reporter sequence-specific primer (2 min at 95 C, 20 s at 68 C and 10 min at 72 C) and these products were digested with 5U of HpaI (New England Biolabs) for 2h at 37 C. The fragments were purified using Qiaquick PCR columns (Qiagen), analyzed on an ABI 3130xL genetic analyzer (Applied Biosystems) with peak positions identified by using a set of X-rhodamine (ROX)-labeled MapMarker1000 molecular weight standards (BioVentures). The raw capillary electrophoresis data was processed using Attagraph software (Attagene).
Take `CC(=O)CCC(=O)O`: the compound was classed as inactive. On the same count and under the same terms, next, `O=C(O)c1cccc(Cl)n1`: “inactive”. Usually AC50 stands for the concentration at which the activity in the assay is half-maximal. `CCC(=O)OCC=Cc1ccccc1`: the AC50 was 16.7 µM (active). For `C=CC(=O)OCCCCCC`, the call was inactive. For the compound `CC=CC(=O)C1=C(C)C=CCC1(C)C`, the outcome was inactive. Still for that read-out and setting: next, `Cc1cccc(O)c1`: “inactive”; `[Cu+]`: “inactive”. Same read-out and setting: next, `Cc1ccncc1`: “inactive”; `O=S1(=O)CC(Cl)(Cl)C(Cl)(Cl)C1`: “inactive”; `CCCCCC#CC(=O)OC`: “inactive”.

For `CC(=O)OC(C)(C)C`, the call was inactive. Same read-out and setting: under `CCNC(=S)NCC` stands “inactive”. `Cc1cc(O)c2c(c1)C(=O)c1cc(O)cc(O)c1C2=O`: the AC50 was 6.34 µM (active).

Consider `CN(C)CCC=C1c2ccccc2CCc2ccccc21`, for which the AC50 was 24 µM (active). As for `CC(CCO)CC(C)(C)C` (stereo not given), the outcome was inactive. The same measure, in the same setting: under `CCCCC1CCCCC(=O)O1` (stereo not given) stands “inactive”; under `Nc1ccn([C@H]2CC[C@@H](CO)O2)c(=O)n1`, “inactive”; under `C=CC(C)(CCC=C(C)C)OC(=O)CC` (stereo not given), “inactive”.

With `CC(O)CN` (stereo not given), the result was inactive. Still for that read-out and setting: next, `CC(=O)c1ccc2ccccc2c1`: “inactive”; `CCCCOCC(C)OCC(C)O` (stereo not given): “inactive”.

`CCCCCCCCCCCCS`: the call was inactive. With `CCCO[Si](OCCC)(OCCC)OCCC`, the compound was called inactive.

Take `N=C1N=C(N)c2ccccc21`: the AC50 is 47.5 µM (active). With `C=C(C)CCCC(C)CCO` (stereo not given), the AC50 is 9.99 µM (active).

With `CCC(=O)OC/C=C(\C)CCC=C(C)C`, the compound was called inactive.

In the case of `OCC=Cc1ccccc1`, the call was inactive. For the compound `CCO[Si](CC)(OCC)OCC`, the AC50 is 2.84 µM (active). Consider `c1ccc2scnc2c1`, for which the compound was classed as inactive.

For `C=CC(O)CCCCC` (stereo not given), the result was inactive. On to `Nc1cc([N+](=O)[O-])ccc1C(=O)O`, for which the outcome was inactive. Same read-out and setting: under `CCCCOC(=O)C(C)OC(=O)CCC` (stereo not given) stands “inactive”. `[Cl][Dy]([Cl])[Cl]`: the call was inactive. The same measure, in the same setting: under `OCCN1CCOCC1` stands “inactive”; under `C=COCC1CCC(COC=C)CC1` (stereo not given), “inactive”; under `CCCCCCCCCCO[C@@H]1O[C@H](CO)[C@@H](O)[C@H](O)[C@H]1O`, “inactive”. As for `CCCCCC(=O)O[C@]1(C(C)=O)CC[C@H]2[C@@H]3CCC4=CC(=O)CC[C@]4(C)[C@H]3CC[C@@]21C`, the AC50 is 0.313 µM (active).

As to `Brc1cc(Br)cc(Br)c1`, the compound was called inactive. Take `CCC(C)(C)c1cc(O)c(C(C)(C)CC)cc1O`: the AC50 was 7.37 µM (active). Consider `C=C(C)C(=O)OCCC(C)OC(=O)C(=C)C` (stereo not given), for which the call was inactive.
